Experimental findings from PubChem BioAssay AID1851 (National Center for Advancing Translational Sciences (NCATS), 2009) are described below.

By AC50 is commonly meant the concentration at which the activity in the assay is half-maximal.

Several values for one entry are separate records, joined by “and”; a condition that tells them apart may be missing. Equal entries are not always repeated. Hit rate of the full screen: of about 16,000 compounds, about 4,000 (25%) were called active. Inconclusive results (about 26%) are left out. The call rests on the fitted dose curve; in most records, active means well fitted curve in the direction sought with a large enough effect; inconclusive means small, poorly fitted or top-dose-only effect, or effect the other way; inactive means no such curve, though single readings can be large or run the other way. These entries were drawn from the full list. Some compounds were tested as several samples or in several runs, with calls that do not always agree. Square brackets hold non-standard residues; d marks the D form. Peptide text beside a SMILES is read from it.
On the % scale 0 is the no-effect control and ±100 the full control effect.

For this assay, the target named is Cytochrome P450 2C9 (Homo sapiens) (UniProt P11712). The assay is described as follows: Cytochrome panel assay with activity outcomes. Conditions: recombinant CYP, pro-luciferin dealkylation, luminescence, p450-cyp2c9; series mostly up to 57.1 µM; activity, negative = inhibition: at the top concentration.
Cytochrome P450 2C9 (Homo sapiens), sequence (P11712 whole entry, looked up): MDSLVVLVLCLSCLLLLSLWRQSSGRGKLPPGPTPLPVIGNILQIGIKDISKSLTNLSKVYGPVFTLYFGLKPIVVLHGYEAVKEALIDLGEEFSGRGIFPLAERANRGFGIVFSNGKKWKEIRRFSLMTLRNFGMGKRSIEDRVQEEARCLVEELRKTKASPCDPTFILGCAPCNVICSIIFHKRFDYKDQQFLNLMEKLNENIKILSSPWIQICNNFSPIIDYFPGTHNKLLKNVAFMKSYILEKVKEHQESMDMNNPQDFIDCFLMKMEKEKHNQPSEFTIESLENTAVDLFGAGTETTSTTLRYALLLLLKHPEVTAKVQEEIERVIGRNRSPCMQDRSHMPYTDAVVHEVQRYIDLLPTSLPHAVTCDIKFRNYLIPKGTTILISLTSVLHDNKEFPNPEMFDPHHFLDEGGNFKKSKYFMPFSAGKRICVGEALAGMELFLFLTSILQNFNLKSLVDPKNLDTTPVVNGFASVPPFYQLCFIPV
For the compound `COc1ccc2c(c1)CCCC21NC(=O)N(CC(N)=O)C1=O` (centres undefined), the “activity, negative = inhibition” value was -6.71% (inactive). Same read-out and setting: with `Cc1cccnc1NC(=O)C12CCC(C)(C(=O)O1)C2(C)C` (centres undefined) the figure was 1.81% (inactive). On to `Cc1noc(C)c1C(=O)N1CCC[C@@]2(CCN(Cc3ccccc3)C2)C1`, for which the “activity, negative = inhibition” value was -14% (inactive).

`CCCNC(=O)OC[C@@H]1O[C@H](CCON=C(C)C)C=C[C@@H]1Oc1ccc(OC)cc1`: the activity, negative = inhibition is 2.96% [at 11.4 µM] (inactive). `CC(C)=NO[C@@H](C)c1cn([C@@H]2COC[C@@H]2O)nn1`: the activity, negative = inhibition is 11.5% [at 11.4 µM] (inactive). `CC1CCCN(CCCNC(=O)C2CC(=O)N(c3ccc(F)c(Cl)c3)C2)C1` (centres undefined): the “activity, negative = inhibition” value was 17.6% (inactive). With `CCc1c(C)c(C#N)c2nc3ccccc3n2c1N1CCN(c2cc(C)ccn2)CC1`, the AC50 was 1.26 µM (active). Take `COc1ccccc1CNc1nc(-c2cccnc2)nc2ccccc12`: the AC50 was 1 µM (active). Same read-out and setting: in the case of `CCC/C=C(\CCC)C(NS(=O)(=O)CC12CCC(CC1=O)C2(C)C)c1ccc(C(=O)OC)cc1` (centres undefined) it was 15.8 µM (active). Take `OC[C@H]1O[C@H](n2cnc3c(NC4CCCC4)nc(Cl)nc32)[C@@H](O)[C@@H]1O`: the “activity, negative = inhibition” value was -9.28% (inactive). The same measure, in the same setting: in the case of `Brc1ccc(-c2nnc(-c3cccc(Br)c3)o2)cc1` it was -6.6% (inactive). As for `COc1ccc(N2CCN(C(=S)Nc3cc(C)ccc3C)CC2)cc1`, the “activity, negative = inhibition” value is -18% (inactive).

Turning to `CCn1c(SCc2ccc(C#N)cc2)nnc1-c1ccc(S(=O)(=O)N2CCCCC2)cc1`, the AC50 was 4.47 µM (active). Consider `O=C(CNC(=O)/C(=C\c1ccccc1)NC(=O)c1ccc(Br)cc1)OCc1ccccc1`, for which the AC50 was 3.55 µM (active). `O=[N+]([O-])c1ccc(CSc2ncnc3c2ncn3[C@@H]2O[C@@H](CO)[C@@H](O)[C@H]2O)cc1`: the “activity, negative = inhibition” value was 5.51% (inactive). Regarding `NCCCCNCCCN`, the AC50 result was “inactive and 12.6 µM (active)”. On the same count and under the same terms, with `O=C(c1cccc(F)c1)N1CCC2(CC1)CCN(c1ccccc1)CC2` the entry was “inactive”. For the compound `CO[C@@H]1COC(=O)[C@H]2CCCN2C(=O)[C@@H](C)COC(=O)CCC[C@H]1C`, the activity, negative = inhibition was 1.93% [at 11.4 µM] (inactive). Same read-out and setting: with `COc1cc(N[C@@H](C)CCCN)c2ncccc2c1` the figure was -33.6% [at 25.6 µM] (inactive). As to `CCCNC(=O)Nc1ccc2c(c1)nc(C)n2C`, the “activity, negative = inhibition” value was 5.83% (inactive). For `CN1CC[C@@]2(CCCN(C(=O)c3cccc(F)c3)C2)C1`, the “activity, negative = inhibition” value is 4.92% (inactive). The same measure, in the same setting: with `c1cncc(CNCc2cccnc2)c1` the figure was 16% [at 11.4 µM] (inactive).

Regarding `S=C(Nc1cccc(Cl)c1)NC1CCCCC1`, the “activity, negative = inhibition” value is 8.71% (inactive). On the same count and under the same terms, with `COCCCN=CC1=C(O)CC(C)(C)CC1=O` the figure was -24.3% (inactive). As for `Cc1ccc(SCCNC(=O)c2ccccc2)cc1`, the concentration at half-maximal activity (AC50) was 17.8 µM (active). In the case of `O=C(Cn1c(C(F)(F)F)nc2ccccc21)c1ccccc1`, the AC50 is 10 µM (active). Same read-out and setting: in the case of `COc1cc(C(=O)OC(C)C(=O)Nc2ccc3c(c2)OCO3)ccc1OCc1c(C)noc1C` (centres undefined) it was 11.2 µM (active). Regarding `CCCCCOc1ccc(C(=O)NCC2(c3ccccc3)CCOCC2)cc1`, the AC50 is 2.82 µM (active).

Regarding `CSC(N)=NCCC[C@@H](N)C(=O)O`, the “activity, negative = inhibition” value is -9.74% (inactive). On to `Cc1ccc(C)n1N1C(=O)/C(=C\c2ccc(Cl)cc2)SC1=S`, for which the AC50 was 5.01 µM (active). Turning to `CCc1cc(Cl)c(OC)c(C(=O)NC[C@@H]2CCCN2CC)c1O`, the activity, negative = inhibition is 0.663% [at 25.6 µM] (inactive). The same measure, in the same setting: with `CC1(C)S[C@@H]2[C@H](NC(=O)[C@H](C(=O)O)c3ccsc3)C(=O)N2[C@H]1C(=O)O` the figure was 27.8% [at 25.6 µM] (inactive).

For the compound `Nc1ncnc2c1ncn2[C@H]1O[C@@H](C(=O)OCCO)[C@@H](O)[C@H]1O`, the activity, negative = inhibition was -1.34% [at 11.4 µM] (inactive).

Consider `CCCC(=O)NNC(=O)Nc1ccccc1`, for which the “activity, negative = inhibition” value is -2.98% (inactive). With `COc1cccc(C2=NOC(C(=O)NCc3ccccn3)C2)c1` (centres undefined), the “activity, negative = inhibition” value is 14.7% (inactive). Consider `Cn1cc(/C=N/n2cnc3scc(-c4ccccc4)c3c2=O)c2ccccc21`, for which the AC50 was 5.01 µM (active). For the compound `O=C(c1ccccc1)[C@H](Nc1ccc2ccccc2c1)c1ccccc1`, the activity, negative = inhibition was -6.81% [at 11.4 µM] (inactive).

For the compound `CCc1ccc(OCCCC(=O)Nc2ccc(N3CCCCC3)cc2)cc1`, the “activity, negative = inhibition” value was -21.4% (inactive). `COc1ncc2nc(CCc3ccccc3)c(=O)n(C3CC3)c2n1`: the AC50 was 15.8 µM (active). Turning to `Cc1ccc(S(=O)(=O)N(CC(=O)NCCC2=CCCCC2)Cc2ccccc2F)cc1`, the half-maximal activity concentration (AC50) is 7.08 µM (active). Regarding `COCC(=O)N1CCC2(CC1)CN(C(=O)Nc1ccccc1)C2`, the AC50 is 1.58 µM (active).

Consider `COC(=O)[C@H](C)NC(=O)C/C=C\[C@@H](C)[C@H]1C=C[C@H](O)[C@@H](CO)O1`, for which the activity, negative = inhibition is -20.2% [at 11.4 µM] (inactive). The same measure, in the same setting: with `CN(C)c1nc(N)c(C(=O)N=C(N)N)nc1Cl` the figure was -9.29% (inactive); with `N#C[C@H]1CN[C@H](N)N[C@@H]1N`, -4.64% [at 11.4 µM] (inactive). For the compound `Cc1c(Cl)cnc(NC(=O)COC(=O)CCS(=O)(=O)c2ccccc2)c1Cl`, the “activity, negative = inhibition” value is -33.3% (inactive).

`O=C(c1cc(C(F)(F)F)cc(C(F)(F)F)c1)N1CCC[C@@]2(CCN(c3ccccc3)C2)C1`: the “activity, negative = inhibition” value was 24% (inactive). Consider `O=C(Cn1nc(C(F)F)cc1C(F)F)N/N=C/c1ccc2c(c1)OCO2`, for which the “activity, negative = inhibition” value was -10% (inactive). Same read-out and setting: in the case of `CN1CCCC2(CCN(C(=O)c3cnccn3)CC2)C1` it was 15.7% (inactive); in that of `Clc1ccccc1OCCCCN1CCCC1`, -9.04% (inactive); in that of `O=C(O)CCCSc1nc2ccccc2s1`, -7.61% [at 11.4 µM] (inactive).

Regarding `Cc1ccccc1CSc1nnc(-c2cccs2)n1Cc1ccco1`, the AC50 was 11.2 µM (active). In the case of `Cc1ccc(-c2csc(C(C#N)=C3CCCC3)n2)cc1`, the AC50 is 11.2 µM (active). In the case of `CN(CC(=O)N1CCN(c2ccccc2)CC1)S(=O)(=O)c1cnc[nH]1`, the AC50 is 0.0708 µM (active). On to `CCNc1ncc2nc(C)c(=O)n(Cc3cccc(OC)c3)c2n1`, for which the AC50 is 15.8 µM (active). Regarding `CC1=CC(=C2C(=O)c3ccccc3C2=O)C=C(C)O1`, the AC50 is 2.51 µM (active). On to `CCOC(=O)c1[nH]c2cc(OC)c(OC)cc2c1NC(=O)c1nonc1C`, for which the AC50 was 0.708 µM (active). In the case of `CCOC(=O)Nc1ccc(C(=O)Oc2ccccc2)c(O)c1`, the AC50 is 17.8 µM (active).

For `COC(=O)[C@@]1(Cc2ccc(F)cc2)[C@H]2c3cc(C(=O)N4CCCC4)n(Cc4cccc5ccccc45)c3C[C@H]2CN1C(=O)c1ccccc1`, the AC50 was 1.58 µM (active). With `C/C(=C\C(=O)c1ccc(Br)cc1)NCc1ccc2c(c1)OCO2`, the AC50 was 11.2 µM (active). On the same count and under the same terms, with `CCOC(=O)c1ccc(N/C(=N\S(=O)(=O)c2ccccc2C)c2ccccc2)cc1` the figure was 3.98 µM (active). Regarding `COC(=O)C(NC(=O)c1ccc(Cl)cc1)(Nc1nc(C)cs1)C(F)(F)F` (centres undefined), the AC50 was 8.91 µM (active).

As for `C[C@@H]1c2ccccc2CN1CC1=NCCN1`, the “activity, negative = inhibition” value is 9.84% (inactive). With `O=C(c1cc(C(F)(F)F)cc(C(F)(F)F)c1)N1CCC2(CC1)CN(c1ccccc1)C2`, the “activity, negative = inhibition” value was -7.28% (inactive). Still for that read-out and setting: with `COc1ccc(-n2c(=O)c(-c3ccc(F)cc3)nc3cncnc32)cc1` the figure was 10.2% (inactive); with `O=C(c1ccc(F)cc1)C1CCN(CCCCc2ccccc2)CC1`, 7.51% (inactive). For the compound `N#CCCn1c(=O)c(-c2cc(F)cc(F)c2)nc2cnc(Nc3ccccc3)nc21`, the “activity, negative = inhibition” value is 18.7% (inactive). Regarding `CCn1c2ccccc2c2cnc(N=CN(C)C)c(C#N)c21`, the AC50 was 14.1 µM (active).

As to `CC(C)(N)C(=O)N[C@@H]1C(=O)N2[C@@H]1SC(C)(C)[C@H]2C(=O)O`, the activity, negative = inhibition was 14.5% [at 11.4 µM] (inactive). On the same count and under the same terms, in the case of `Clc1ccc2c(NCCNC3CCCCC3)ccnc2c1` it was -4.74% [at 11.4 µM] (inactive); in that of `Cc1oncc1C(=O)Nc1ccc(C(F)(F)F)cc1`, -29.1% [at 25.6 µM] (inactive); in that of `N#Cc1c(NC(=O)CCC(=O)O)ccc2ccccc12`, -7.5% [at 11.4 µM] (inactive). Still for that read-out and setting: with `CN(C/C=C\c1ccccc1)Cc1cccc2ccccc12` the figure was -24.2% [at 25.6 µM] (inactive); with `CC(C)C(=O)N[C@H]1CCCN1C(=O)/C=C\c1ccccc1`, -2.39% [at 11.4 µM] (inactive). As for `Cc1ccc(N2C(=O)C(Cl)=C(NCc3ccccc3)C2=O)c(C)c1`, the AC50 was 5.62 µM (active). Turning to `COc1ccc2nc(NC(=O)C3CCN(S(=O)(=O)c4cccc5nsnc45)CC3)sc2c1`, the “activity, negative = inhibition” value was -16.2% (inactive). Take `CCOC(=O)C1=NNC2(c3ccc(Cl)cc3)C(=O)N(c3cc(C)cc(C)c3)C(=O)C12` (centres undefined): the AC50 is 3.55 µM (active).

On to `COc1ccc(Cl)cc1C(=O)Nn1cnc2ccccc2c1=O`, for which the “activity, negative = inhibition” value was 7.58% (inactive). Still for that read-out and setting: with `O=C1C=C(NCCN2CCOCC2)CC(c2ccccc2)C1` (centres undefined) the figure was -16.6% (inactive). On to `COc1ccc(-n2ccnc2SCC(=O)Nc2ccc(OC)cc2OC)cc1`, for which the AC50 is 4.47 µM (active).

In the case of `CC(=O)COC(=O)CCc1nc2ccccc2[nH]c1=O`, the “activity, negative = inhibition” value was -22.1% (inactive). For `NCC(=O)N[C@H](CO)C(=O)O` (H-Gly-[dS]-OH), the activity, negative = inhibition is 12.1% [at 11.4 µM] (inactive).

Turning to `CCCC(=O)Nc1nnc(SCC(=O)NCc2cccs2)s1`, the “activity, negative = inhibition” value was -19.5% (inactive). In the case of `O=C(c1cc(C(F)(F)F)cc(C(F)(F)F)c1)N1CCC[C@@]2(CCN(c3ccccn3)C2)C1`, the AC50 result is “inactive”. In the case of `CN(C)C(=O)Oc1cccc([N+](C)(C)C)c1`, the “activity, negative = inhibition” value was -8.11% (inactive). Still for that read-out and setting: with `CCCCCCCCCCCCCCCC(=O)C(F)(F)F` the figure was 20.8% (inactive). On to `O=C(Nc1nc2ccccc2n1Cc1ccccc1)c1ccc(COc2ccccc2[N+](=O)[O-])o1`, for which the AC50 is 2 µM (active). With `Cc1cnc(CNc2ncncc2-c2ccccc2C(F)(F)F)cn1`, the activity, negative = inhibition is 1.53% [at 2.29 µM] (inactive). As for `NC(N)=N/N=C(\c1ccc(Cl)cc1)C1CC1`, the activity, negative = inhibition was -1.67% [at 11.4 µM] (inactive). For the compound `CS(=O)(=O)Nc1cccc(-c2ccc3ncnc(N4CCOCC4)c3c2)c1`, the activity, negative = inhibition is -1.72% [at 2.29 µM] (inactive).
